Assay results published in PubChem BioAssay (Tox21).
Where “and” joins values, the source holds several entries; their conditions need not be identical. Equal values may be shown once. Inconclusive results are not listed. Some compounds were tested as several samples or in several runs, with calls that do not always agree. Calls of active or inactive are those of the source. Calls follow the shape of the dose curve; as a rule, active = well fitted curve in the direction sought with a large enough effect in the repeat runs; inconclusive = weak or mixed curves; inactive = no such curve, though single readings can be large; an effect the other way counts as inactive or inconclusive.

How the values were obtained:
[1] = A CellTox Green Cytotoxicity Assay to monitor cytotoxicity in HEK293 cells - 40 hour (AID 1224871); also: nearly all actives have a fitted effect of over 45% in size
Method in brief: (§1)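 HEK293 cells, 600/well, were preincubated 5 hours and then exposed to compounds at 37 C for up to 40 hours. A cell-impermeant cyanine dye staining dead-cell DNA was read by fluorescence at 0, 8, 16, 24, 32 and 40 h time points.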

[2] = qHTS RealTime-Glo MT Cell Viability Assay in HEK293 cells - 16 hour (AID 1224872); also: nearly all actives have a fitted effect of over 50% in size
Method in brief: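 Homogeneous bioluminescent viability format in HEK293 cells (600 cells/well). Following 5 h at 37 C/5% CO2, 23 nL compound was pintooled; the signal was measured repeatedly during 40 h incubation.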

[3] = qHTS RealTime-Glo MT Cell Viability Assay in HepG2 cells - 8 hour (AID 1224873); also: nearly all actives have a fitted effect of over 55% in size
Method in brief: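 HepG2 cells mixed with RealTime-Glo MT reagents (NanoLuc plus cell-permeant prosubstrate) were seeded at 600 cells/well, incubated 5 h at 37 C/5% CO2, then pinned with compounds in DMSO; nonlytic luminescence tracked viability during 40 h treatment.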

[4] = qHTS RealTime-Glo MT Cell Viability Assay in HEK293 cells - 40 hour (AID 1224874); details: RealTime-Glo luminescence; max response: stronger effect = lower value; also: nearly all actives have a fitted effect of over 50% in size
Method in brief: (§2)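 600 cells/well were plated with the nonlytic NanoLuc/prosubstrate reagent, pre-incubated 5 h, then given 23 nL of compound in DMSO. Incubation at 37 C for 40 h, with luminescence from viable-cell-reduced substrate read repeatedly from 0 h.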

[5] = A CellTox Green Cytotoxicity Assay to monitor cytotoxicity in HEK293 cells - 24 hour (AID 1224875); also: nearly all actives have a fitted effect of over 45% in size
Method in brief: as §1

[6] = A CellTox Green Cytotoxicity Assay to monitor cytotoxicity in HepG2 cells - 16 hour (AID 1224876); also: nearly all actives have a fitted effect of over 45% in size
Method in brief: (§3)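 HepG2 cells, 600/well, preincubated 5 h with CellTox Green dye, then exposed to Tox21 compounds in DMSO at 37 C for up to 40 h. Dead-cell DNA fluorescence read at the indicated time point.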

[7] = qHTS RealTime-Glo MT Cell Viability Assay in HepG2 cells - 32 hour (AID 1224877); also: nearly all actives have a fitted effect of over 55% in size
Method in brief: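 Cell number in HepG2 cultures estimated from NanoLuc luminescence generated by metabolic reduction of a prosubstrate by living cells. The homogeneous, nonlytic format allowed repeated reads at 0, 8, 16, 24, 32 and 40 h of compound exposure.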

[8] = A CellTox Green Cytotoxicity Assay to monitor cytotoxicity in HepG2 cells - 24 hour (AID 1224878); also: nearly all actives have a fitted effect of over 45% in size
Method in brief: as §3

[9] = A CellTox Green Cytotoxicity Assay to monitor cytotoxicity in HepG2 cells - 40 hour (AID 1224879); also: nearly all actives have a fitted effect of over 40% in size
Method in brief: as §3

[10] = qHTS RealTime-Glo MT Cell Viability Assay in HEK293 cells - 0 hour (AID 1224880); also: nearly all actives have a fitted effect of over 45% in size
Method in brief: as §2
% is scaled to controls: 0 for no effect and ±100 for the full control effect; potency is read from the fitted curve at half-maximal effect.

CCOP(=S)(OCC)OP(=S)(OCC)OCC
inactive: Potency [1] | Potency [2] | Potency [3] | max response [4] 3.87% and 10.7% | Potency [5] | Potency [6] | Potency [7] | Potency [8] | Potency [9] | Potency [10]

CNC(=S)S
inactive: Potency [1] | Potency [2] | Potency [3] | max response [4] 24.9% and 0.0192% | Potency [5] | Potency [6] | Potency [7] | Potency [8] | Potency [9] | Potency [10]

OCCOCCO
inactive: Potency [1] | Potency [2] | Potency [3] | max response [4] -1.92% and 3.49% | Potency [5] | Potency [6] | Potency [7] | Potency [8] | Potency [9] | Potency [10]

CC(C)=CC1C(C(=O)OCN2C(=O)C3=C(CCCC3)C2=O)C1(C)C (stereo not given)
inactive: Potency [1] | Potency [2] | Potency [3] | max response [4] 2.99% | Potency [5] | Potency [6] | Potency [7] | Potency [8] | Potency [9] | Potency [10]

CCC[CH2][Sn]([Cl])([CH2]CCC)[CH2]CCC
inactive: Potency [10]
active: Potency [1] 491 nM and 549 nM | Potency [2] 390 nM and 692 nM | Potency [3] 3.47 µM and 1.38 µM | Potency [4] 310 nM and 436 nM | Potency [5] 979 nM and 2.45 µM | Potency [6] 1.74 µM and 1.23 µM | Potency [7] 1.23 µM and 436 nM | Potency [8] 1.38 µM and 2.19 µM | Potency [9] 1.38 µM and 692 nM

Cc1cc(Cl)ccc1N=CN(C)C
inactive: Potency [1] | Potency [2] | Potency [3] | max response [4] 2.7% and 1.16% | Potency [5] | Potency [6] | Potency [7] | Potency [8] | Potency [9] | Potency [10]

OC(c1ccc(Cl)cc1)(c1cncnc1)c1ccccc1Cl (stereo not given)
17.7 µM (active) and inactive: Potency [7] | Potency [9]
19.8 µM (active) and inactive: Potency [1]
active: Potency [2] 11.2 µM | Potency [4] 5.59 µM and 27.5 µM
25 µM (active) and inactive: Potency [8]
49.8 µM (active) and inactive: Potency [6]

CC(C)(O)C(=O)Nc1ccc([N+](=O)[O-])c(C(F)(F)F)c1
active: Potency [2] 25.1 µM and 25.3 µM | Potency [4] 22.3 µM and 17.9 µM
inactive: Potency [1] | Potency [3] | Potency [5] | Potency [6] | Potency [7] | Potency [8] | Potency [9] | Potency [10]

COC(=O)Nc1nc2ccccc2[nH]1
active: Potency [9] 5.49 µM and 11 µM
inactive: Potency [1] | Potency [2] | Potency [3] | Potency [5] | Potency [6] | Potency [7] | Potency [8] | Potency [10]

COP(=S)(OC)SCn1nnc2ccccc2c1=O
active: Potency [4] 48 µM
inactive: Potency [1] | Potency [3] | Potency [5] | Potency [6] | Potency [7] | Potency [8] | Potency [9]

N#CC(c1ccccc1)c1ccccc1
inactive: Potency [1] | Potency [2] | Potency [3] | max response [4] -11% | Potency [5] | Potency [6] | Potency [7] | Potency [8] | Potency [9] | Potency [10]

CCCCCCCCCc1ccc(O)cc1
44.1 µM (active) and inactive: Potency [1]
inactive: Potency [3] | Potency [7] | Potency [10]
active: Potency [2] 6.99 µM and 4.36 µM | Potency [4] 11.1 µM and 6.92 µM | Potency [6] 39.3 µM | Potency [8] 44.1 µM and 38.9 µM | Potency [9] 24.8 µM

C[N+](C)(C)CC(=O)[O-]
inactive: Potency [1] | Potency [2] | Potency [3] | max response [4] 3.4% and 10.8% | Potency [5] | Potency [6] | Potency [7] | Potency [8] | Potency [9] | Potency [10]

CN(C)P(=O)(N(C)C)N(C)C
inactive: Potency [1] | Potency [2] | Potency [3] | max response [4] 3.42% and 6.93% | Potency [5] | Potency [6] | Potency [7] | Potency [8] | Potency [9] | Potency [10]

Clc1cccc(C(Cl)(Cl)Cl)n1
inactive: Potency [2] | Potency [3] | max response [4] 2.13% and -1.58% | Potency [5] | Potency [7]

O=P(OCCCl)(OCCCl)OCCCl
inactive: Potency [1] | Potency [2] | Potency [3] | max response [4] -9.18% and -11.6% | Potency [5] | Potency [6] | Potency [7] | Potency [8] | Potency [9] | Potency [10]

O=C1C(Cl)=C(Cl)C(=O)c2ccccc21
active: Potency [1] 3.9 µM and 4.9 µM | Potency [2] 6.19 µM and 9.77 µM | Potency [3] 21.9 µM and 6.92 µM | Potency [4] 5.51 µM and 6.92 µM | Potency [5] 3.9 µM and 6.92 µM | Potency [6] 12.3 µM and 4.9 µM | Potency [7] 31 µM and 12.3 µM | Potency [8] 12.3 µM and 3.89 µM | Potency [9] 17.4 µM and 4.36 µM | Potency [10] 5.51 µM

Cc1cccc(N=Nc2ccc(N(C)C)cc2)c1
inactive: Potency [1] | Potency [5] | Potency [6] | Potency [7] | Potency [8] | Potency [9]

O=C1Nc2ccc(Cl)cc2C(c2ccccc2)=NC1O (stereo not given)
inactive: Potency [1] | Potency [3] | max response [4] -19.7% | Potency [5] | Potency [6] | Potency [7] | Potency [8] | Potency [9]

CCCCOC(=O)COC(=O)c1ccccc1C(=O)OCCCC
inactive: Potency [1] | Potency [2] | Potency [3] | max response [4] -1.67% and 1.98% | Potency [5] | Potency [6] | Potency [7] | Potency [8] | Potency [9] | Potency [10]

C[N+](C)(C)CC(=O)O
inactive: Potency [1] | Potency [2] | Potency [3] | max response [4] 5.5% and 7.98% | Potency [5] | Potency [6] | Potency [7] | Potency [8] | Potency [9] | Potency [10]

C[C@]12CCC(=O)C=C1CC[C@@H]1[C@@H]2CC[C@@]2(C)[C@H]1CC[C@]2(C)O
22.1 µM (active) and inactive: Potency [6]
49.4 µM (active) and inactive: Potency [1]
inactive: Potency [3] | Potency [7]
active: Potency [2] 19.7 µM | Potency [4] 19.7 µM | Potency [8] 35 µM | Potency [9] 19.7 µM and 23.9 µM
